ClpP mod: qHTS Assay for Activators of ClpP; purified B. subtilis ClpP, FRET peptide cleavage, 20 min; Potency, µM (top dose mostly 57.5 µM), inactives show at the top dose activity change, negative = active; hit rate 1.9% among 340,000; AID 651965, 2013; active = well fitted falling curve with a large enough effect; inconclusive = small, poorly fitted or top-dose-only effect; inactive = no such curve, though single readings can be large or run the other way; note: potency is the fitted concentration of half-maximal effect; the source files actives as falling curves though it sought activators and does not explain the sign; nearly all actives have a fitted effect of over 65% in size
Target sequence (P80244 whole entry, looked up): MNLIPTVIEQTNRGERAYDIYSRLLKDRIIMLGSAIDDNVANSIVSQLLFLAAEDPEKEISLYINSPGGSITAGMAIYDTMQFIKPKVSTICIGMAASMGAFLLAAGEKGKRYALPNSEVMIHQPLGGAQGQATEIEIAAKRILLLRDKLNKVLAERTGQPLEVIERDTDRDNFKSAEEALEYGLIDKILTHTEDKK
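ClpP 10 microg/mL final, pH 8 Tris/KCl buffer with BSA, glycerol, Tween-20; compound pinned in; FRET-FV substrate; RT 20 min; Ex320/Em430; ΔFRET vs ADEP 5.8 microM, DMSO, no enzyme.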
DT40 TDP1 no CPT: qHTS for Inhibitors of human tyrosyl-DNA phosphodiesterase 1 (TDP1): qHTS in cells in absence of CPT; DT40 Tdp1-/- hTDP1 cells, no CPT, ATP luminescence, 48 h; Potency, µM (series often up to 46.2 µM), for the others: at the top dose activity change, negative = growth inhibition, usual class: inhibitors; hit rate 15% among 420,000; note: potency is the fitted concentration of half-maximal effect; % is set by controls: 0 for no effect and ±100 for the full control effect; nearly all actives have a fitted effect of over 55% in size
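Growth kinetics read by CellTiter-Glo luminescence after ≥48 hr at 37 °C. Cells: DT40 Tdp1-/- stably carrying human TDP1, 400 per well, compound exposure in the absence of CPT (DMSO vehicle).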
DRD3 antagonist: qHTS of D3 Dopamine Receptor Antagonist: qHTS; D3R cells, DiscoveRx beta-arrestin luminescence, antagonist mode; active compounds read low; max response, negative = inhibition, %; hit rate 2.5% among 360,000; in the data active = max response below about -50%; inconclusive = no clear call, values can overlap the other calls; note: % is set by controls: 0 for no effect and ±100 for the full control effect
Target sequence (P35462 whole entry, looked up): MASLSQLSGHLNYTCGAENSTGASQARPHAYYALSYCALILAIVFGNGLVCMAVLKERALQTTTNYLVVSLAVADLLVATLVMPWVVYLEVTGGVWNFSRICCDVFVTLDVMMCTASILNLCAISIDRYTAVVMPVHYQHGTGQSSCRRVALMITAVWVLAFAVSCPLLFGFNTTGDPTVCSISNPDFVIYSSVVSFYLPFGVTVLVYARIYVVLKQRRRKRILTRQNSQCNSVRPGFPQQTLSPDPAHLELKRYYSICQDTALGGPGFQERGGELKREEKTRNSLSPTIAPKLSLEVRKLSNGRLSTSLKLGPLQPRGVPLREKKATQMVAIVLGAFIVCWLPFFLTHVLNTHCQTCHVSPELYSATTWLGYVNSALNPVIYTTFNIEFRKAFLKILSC
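Cells plated overnight at 1500 cells/well, then exposed to library compounds with dopamine controls for 90 minutes at 37 degrees C. DiscoveRx reagent added for 30–60 minutes at room temperature; luminescence read, quantitative HTS format.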
TDP1 cell CPT: qHTS for Inhibitors of human tyrosyl-DNA phosphodiesterase 1 (TDP1): qHTS in cells in presence of CPT | chicken DT40 Tdp1-/-;hTDP1 cells + 20 nM CPT, ATP luminescence, 48 h | Potency, µM (series often up to 46.2 µM), inactives show at the top dose activity change, negative = growth inhibition, hits mostly inhibitors | hit rate 12% among 420,000 | AID 686979, 2013; note: potency is the fitted concentration of half-maximal effect; % is set by controls: 0 for no effect and ±100 for the full control effect; nearly all actives have a fitted effect of over 55% in size
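Cell growth measured by CellTiter-Glo luminescence after a minimum 48 h, 37 C compound exposure with 20 nM CPT in Tdp1-knockout DT40 cells stably expressing hTDP1, seeded 400/well; qHTS titration format.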
IL1B secr inh: qHTS for Inhibitors of Inflammasome Signaling: IL-1-beta AlphaLISA Primary Screen | hit rate 4.7% among 360,000 | THP-1 LPS/ATP IL-1B secretion, AlphaLISA, 16 h; active compounds read low | activity change, % at 57.5 µM; in the data active = activity change below about -50%; inconclusive = mostly about -30% to -49%; note: % is set by controls: 0 for no effect and ±100 for the full control effect
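Secreted IL-1B measured by AlphaLISA bead assay after 16 h compound exposure of THP-1 cells; compounds (final up to 57.5 uM) added 1 h before LPS (250 ng/mL) and ATP (1.25 mM) stimulation; lower signal means less secretion.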
D3 ag: qHTS of D3 Dopamine Receptor Agonist: qHTS | D(3) dopamine receptor (Homo sapiens), P35462 | D3R DiscoveRx beta-arrestin cells, luminescence, 90 min | max activation, % | hit rate 0.58% among 410,000 | AID 652048, 2013; in the data active = max activation above about 30%; note: 0% is about no effect
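Agonist mode: compounds and dopamine controls were applied to plated cells for 90 min at 37 degrees C after an overnight attachment at 1500 cells/well. Luminescent read-out followed 30 - 60 minutes at room temperature with DiscoveRx detection reagent.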
* hit, by the source's call. Hits are enriched below; roughly 21% of the tested compounds scored in any of these assays. Unless noted, calls come from the whole dose curve; as a rule, active = well fitted inhibition curve with a large enough effect; inconclusive = small, poorly fitted or top-dose-only effect; inactive = flat fitted curve, though single readings scatter.

`N[C@]1(C(=O)O)CCc2cc(P(=O)(O)O)ccc21` gave DT40 TDP1 no CPT 3% and TDP1 cell CPT -118%.
CCCNC(=O)c1cc2c(c(-c3cccc(-c4ccc(F)cc4)c3)n1)[C@H](CCO)N(S(=O)C(C)(C)C)C2 (some centres not stated) was read as ClpP mod 1%, DT40 TDP1 no CPT 23µM*, DRD3 antagonist 50, TDP1 cell CPT inconclusive, IL1B secr inh inconclusive and D3 ag 13.
For Cc1cc(C)cc(NS(=O)(=O)c2ccc3c(c2)C(C)(C)C(=O)N3C)c1 the results were ClpP mod -2%, DT40 TDP1 no CPT inconclusive, DRD3 antagonist -3, TDP1 cell CPT inconclusive, IL1B secr inh -3 and D3 ag 4.
Screening Cn1c(=O)[nH]c(=O)c2c1nc(NN)n2CCOc1ccccc1 returned ClpP mod 2%, DT40 TDP1 no CPT inconclusive, DRD3 antagonist 13, TDP1 cell CPT -16%, IL1B secr inh -18 and D3 ag 7.
Cc1ccc(S(=O)(=O)N2CCC3(CC2)CC(=O)c2ccccc2O3)cc1 was read as DT40 TDP1 no CPT inconclusive, DRD3 antagonist -23, TDP1 cell CPT inconclusive, IL1B secr inh -10 and D3 ag -13.
`COc1ccc(NC(=O)c2oc3c(c2C)-c2nn(Cc4c(F)cccc4Cl)cc2CC3)c(OC)c1` gave ClpP mod -16%, DT40 TDP1 no CPT inconclusive, TDP1 cell CPT inconclusive and D3 ag -4.
Screening NC1=NC(=Nc2cccc(S(N)(=O)=O)c2)c2ccccc21 returned ClpP mod -1%, DT40 TDP1 no CPT -15%, DRD3 antagonist -9, TDP1 cell CPT -18%, IL1B secr inh inconclusive and D3 ag 10.
For CC(=O)Nc1ccc(NC(=O)C(C)N(C)CC(=O)Nc2ccccc2Br)cc1 (configuration not stated) the results were DT40 TDP1 no CPT -12%, DRD3 antagonist -3, TDP1 cell CPT -17%, IL1B secr inh 41 and D3 ag 7.
For CC(C)c1cnc2c(c1SCC(=O)Nc1cccc(F)c1)c(=O)n(C)c(=O)n2C the results were ClpP mod -1%, DT40 TDP1 no CPT 15µM*, TDP1 cell CPT inconclusive and D3 ag 4.
`COc1ccc(OC)c(S(=O)(=O)N2CCC(C(=O)N3CCCCCC3)CC2)c1` gave DT40 TDP1 no CPT -12%, DRD3 antagonist 4, TDP1 cell CPT 2%, IL1B secr inh -9 and D3 ag 5.
For Cc1nc(SCC(=O)Nc2ccc(S(=O)(=O)N3CCOCC3)cc2)c2c(C)c(C)sc2n1 the results were ClpP mod 1%, DT40 TDP1 no CPT inconclusive, DRD3 antagonist 17, TDP1 cell CPT 26µM*, IL1B secr inh inconclusive and D3 ag 5.
`CC(C)Oc1ccccc1OCCCOc1cccc2cccnc12` gave DT40 TDP1 no CPT 21µM*, DRD3 antagonist 6, TDP1 cell CPT inconclusive, IL1B secr inh inconclusive and D3 ag -1.
`CC(=O)Nc1cc(-c2cccc(F)c2)cn2c(-c3ccccc3)cnc12` gave ClpP mod 5%, DT40 TDP1 no CPT inconclusive, DRD3 antagonist -14, TDP1 cell CPT 18µM*, IL1B secr inh -8 and D3 ag -2.
Screening CCN(CC)S(=O)(=O)c1ccc(N=Nc2cc(C)cc(Br)c2O)cc1 returned ClpP mod 3%, DT40 TDP1 no CPT inconclusive, DRD3 antagonist -22, TDP1 cell CPT -22%, IL1B secr inh -6 and D3 ag 1.
`Cc1ccc(CNc2oc(-c3ccc(COc4ccc(C)cc4)o3)nc2C#N)cc1` gave ClpP mod 25µM*, DT40 TDP1 no CPT inconclusive, TDP1 cell CPT inconclusive and D3 ag 8.
Screening CC(=O)Oc1cccc(C(=O)Nc2ccc3c(c2)C(=O)N(CC2CCCO2)C3=O)c1 (configuration not stated) returned ClpP mod 32µM*, DT40 TDP1 no CPT -18%, DRD3 antagonist -26, TDP1 cell CPT 5%, IL1B secr inh -15 and D3 ag 3.
CCOc1ccccc1NC(=O)c1c(NCc2cccs2)sc2c1CCCCC2 was read as ClpP mod 0%, DT40 TDP1 no CPT 21µM*, TDP1 cell CPT inconclusive and D3 ag -4.
For Cc1ccc(C)c(S(=O)(=O)Nc2ccc3sc(C)nc3c2)c1 the results were ClpP mod -2%, DT40 TDP1 no CPT inconclusive, DRD3 antagonist 19, TDP1 cell CPT inconclusive, IL1B secr inh 12 and D3 ag 1.
Screening C[C@H](O)[C@@H]1C(=O)N2CCc3c([nH]c4ccccc34)[C@@H]2C[C@@H]1N(C)Cc1ccc(Cl)cc1 returned ClpP mod -24%, DT40 TDP1 no CPT 29µM*, DRD3 antagonist -21, TDP1 cell CPT inconclusive, IL1B secr inh -25 and D3 ag -14.
For COCC(=O)N(C)[C@H]1C[C@H]2c3[nH]c4ccccc4c3CCN2C(=O)[C@H]1[C@H](C)O the results were ClpP mod 4%, DT40 TDP1 no CPT inconclusive, DRD3 antagonist inconclusive, TDP1 cell CPT -20%, IL1B secr inh 19 and D3 ag -9.
For CCN(CC)C1Oc2cc3c(cc2C(c2cccc(OC)c2O)C1C)OCO3 (configuration not stated) the results were ClpP mod -4%, DT40 TDP1 no CPT 23µM*, DRD3 antagonist -1, TDP1 cell CPT inconclusive, IL1B secr inh -25 and D3 ag 8.
Screening O=C(C[C@H]1C/C=C\CC[C@@H](Cc2ccc(F)cc2)C(=O)OC[C@H]2CCCN2C1=O)N[C@H](CO)Cc1ccccc1 returned ClpP mod -2%, DT40 TDP1 no CPT 21µM*, DRD3 antagonist -8, TDP1 cell CPT inconclusive, IL1B secr inh -6 and D3 ag 32*.
For COc1ccc(CN2C(=O)C(CC(=O)NCc3cccc4ccccc34)CC(C(=O)N(C)C)=C2C)cc1 (configuration not stated) the results were ClpP mod 2%, DT40 TDP1 no CPT -16%, DRD3 antagonist -24, TDP1 cell CPT 2%, IL1B secr inh 9 and D3 ag 3.
`CCOc1cc(/C=C2\N=C(SC(C)C(N)=O)N(c3ccc(OC(F)F)cc3)C2=O)ccc1O` (configuration not stated) gave ClpP mod -3%, DT40 TDP1 no CPT 10µM*, DRD3 antagonist -57*, TDP1 cell CPT inconclusive, IL1B secr inh -12 and D3 ag -13.
`Cc1ccc(-c2nc3ncccn3c2N)cc1` gave ClpP mod -4%, DT40 TDP1 no CPT -26%, DRD3 antagonist 1, TDP1 cell CPT inconclusive, IL1B secr inh 32 and D3 ag 3.
